# About 7,900 targets were measured; listed, in parts, are those with a hit and a random draw of the rest. About 0.6% of all pairs of compound and target were hits. Values without a mark were called inactive.
# Legend:
# Test in all cases: log2 fold change, soluble protein after heating vs DMSO (PISA); higher = thermal stabilisation; K562 cells, 10 uM, 30 min; active = over 0.2 and 3.5 SD of the protein, either way, in both replicates (recomputed)
# IRAK-1-4 Inhibitor I = compound: C1COCCN1CCN2C3=CC=CC=C3N=C2NC(=O)C4=CC(=CC=C4)[N+](=O)[O-] [IRAK-1-4 Inhibitor I]
# In short: (§1)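 K562 cells at 2×10^6 cells/mL were treated for 30 min with 10 μM compound, and aliquots were heated for 3 min over 48°C-58°C before pooling. Extraction used PBS with 0.5% NP-40 at 4°C, and soluble protein was the supernatant after 21,000xg for 90 min, measured by TMTpro 16plex LC-MS/MS with channel sums equalised. Thermal stability values, relative to control samples and from duplicates, are log2 fold changes.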
# ibrutinib = compound: C=CC(=O)N1CCC[C@@H](n2nc(-c3ccc(Oc4ccccc4)cc3)c3c(N)ncnc32)C1 [ibrutinib]
# In short: as §1
# [1] = compound: CC(=O)c1cnc2ccc(-c3cc(Cl)c(O)c(Cl)c3)nc2c1N[C@H]1CC[C@H](CN(C)C)CC1
# In short: as §1
# ralimetinib = compound: CC(C)(C)Cn1c(N)nc2ccc(-c3[nH]c(C(C)(C)C)nc3-c3ccc(F)cc3)nc21 [ralimetinib]
# In short: as §1
# [2] = compound: CC(C)(O)CC(=O)NCCn1ccc2ncnc(Nc3ccc(Oc4cccc(C(F)(F)F)c4)c(Cl)c3)c21
# In short: as §1
# [3] = compound: CC(C)C1=C2N=C(C=C(N2N=C1)NCC3=CC=CC=C3)NCCCCCCN
# In short: as §1
# [4] = compound: CC(C)C[C@@H](C=O)NC(=O)[C@H](CC(C)C)NC(=O)[C@H](CC(C)C)NC(=O)OCc1ccccc1
# In short: as §1
# pinometostat = compound: CC(C)N(C[C@H]1O[C@@H](n2cnc3c(N)ncnc32)[C@H](O)[C@@H]1O)[C@H]1C[C@@H](CCc2nc3cc(C(C)(C)C)ccc3[nH]2)C1 [pinometostat]
# In short: as §1
# [5] = compound: CC1=C(C(CC(=O)N1)C2=CC=C(C=C2)C(F)(F)F)C(=O)NC3=C(C=C4C(=C3)C=NN4)F
# In short: as §1
# [6] = compound: CC1=C(C2=C(C=C1)C(=O)C3=CC=CC=C3N2CCCN)C
# In short: as §1
# [7] = compound: CC1=C(C=C(C=C1)NC(=O)C2=CC(=CC=C2)C(C)(C)C#N)NC3=CC4=C(C=C3)N=CN(C4=O)C
# In short: as §1
# [8] = compound: CC1=C(C=C(C=C1)NC(=O)C2=CC(=CC=C2)N(C)C)NC(=O)C3=CC=C(C=C3)O
# In short: as §1
# [9] = compound: CC1=CC=C(C=C1)SC2=C3C=C(SC3=CN=C2)C(=O)N
# In short: as §1
# [10] = compound: CC1=NC(=CC=C1)C2=C(N=C(N2)C(C)(C)C)C3=CC4=NC=CN=C4C=C3
# In short: as §1
# Nexturastat A = compound: CCCCN(Cc1ccc(C(=O)NO)cc1)C(=O)Nc1ccccc1 [Nexturastat A]
# In short: as §1
# vemurafenib = compound: CCCS(=O)(=O)Nc1ccc(F)c(C(=O)c2c[nH]c3ncc(-c4ccc(Cl)cc4)cc23)c1F [vemurafenib]
# In short: as §1
# [11] = compound: CCCS(=O)(=O)Nc1ccc(F)c(C(=O)c2c[nH]c3ncc(Cl)cc23)c1F
# In short: as §1
# [12] = compound: CCCc1cc(C)[nH]c(=O)c1CNC(=O)c1cc(-c2ccnc(N3CCN(C)CC3)c2)cc2c1cnn2C(C)C
# In short: as §1
# givinostat = compound: CCN(CC)Cc1ccc2cc(COC(=O)Nc3ccc(C(=O)NO)cc3)ccc2c1 [givinostat]
# In short: as §1
# barasertib = compound: CCN(CCCOc1ccc2c(Nc3cc(CC(=O)Nc4cccc(F)c4)[nH]n3)ncnc2c1)CCOP(=O)(O)O [barasertib]
# In short: as §1
# Sequence of UniProt Q9NXX6 (Q9NXX6 whole entry, looked up): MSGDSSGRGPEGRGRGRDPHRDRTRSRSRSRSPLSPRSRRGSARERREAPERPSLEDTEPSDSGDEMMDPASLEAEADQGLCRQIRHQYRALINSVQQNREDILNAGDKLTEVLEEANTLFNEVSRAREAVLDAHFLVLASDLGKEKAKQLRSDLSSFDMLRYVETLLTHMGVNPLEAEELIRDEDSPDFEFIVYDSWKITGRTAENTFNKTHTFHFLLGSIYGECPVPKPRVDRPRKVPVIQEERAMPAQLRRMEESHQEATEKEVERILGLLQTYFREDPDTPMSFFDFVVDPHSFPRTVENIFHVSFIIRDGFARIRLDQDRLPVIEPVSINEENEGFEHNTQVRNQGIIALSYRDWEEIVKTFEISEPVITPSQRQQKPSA
# Sequence of UniProt Q15021 (Q15021 whole entry, looked up): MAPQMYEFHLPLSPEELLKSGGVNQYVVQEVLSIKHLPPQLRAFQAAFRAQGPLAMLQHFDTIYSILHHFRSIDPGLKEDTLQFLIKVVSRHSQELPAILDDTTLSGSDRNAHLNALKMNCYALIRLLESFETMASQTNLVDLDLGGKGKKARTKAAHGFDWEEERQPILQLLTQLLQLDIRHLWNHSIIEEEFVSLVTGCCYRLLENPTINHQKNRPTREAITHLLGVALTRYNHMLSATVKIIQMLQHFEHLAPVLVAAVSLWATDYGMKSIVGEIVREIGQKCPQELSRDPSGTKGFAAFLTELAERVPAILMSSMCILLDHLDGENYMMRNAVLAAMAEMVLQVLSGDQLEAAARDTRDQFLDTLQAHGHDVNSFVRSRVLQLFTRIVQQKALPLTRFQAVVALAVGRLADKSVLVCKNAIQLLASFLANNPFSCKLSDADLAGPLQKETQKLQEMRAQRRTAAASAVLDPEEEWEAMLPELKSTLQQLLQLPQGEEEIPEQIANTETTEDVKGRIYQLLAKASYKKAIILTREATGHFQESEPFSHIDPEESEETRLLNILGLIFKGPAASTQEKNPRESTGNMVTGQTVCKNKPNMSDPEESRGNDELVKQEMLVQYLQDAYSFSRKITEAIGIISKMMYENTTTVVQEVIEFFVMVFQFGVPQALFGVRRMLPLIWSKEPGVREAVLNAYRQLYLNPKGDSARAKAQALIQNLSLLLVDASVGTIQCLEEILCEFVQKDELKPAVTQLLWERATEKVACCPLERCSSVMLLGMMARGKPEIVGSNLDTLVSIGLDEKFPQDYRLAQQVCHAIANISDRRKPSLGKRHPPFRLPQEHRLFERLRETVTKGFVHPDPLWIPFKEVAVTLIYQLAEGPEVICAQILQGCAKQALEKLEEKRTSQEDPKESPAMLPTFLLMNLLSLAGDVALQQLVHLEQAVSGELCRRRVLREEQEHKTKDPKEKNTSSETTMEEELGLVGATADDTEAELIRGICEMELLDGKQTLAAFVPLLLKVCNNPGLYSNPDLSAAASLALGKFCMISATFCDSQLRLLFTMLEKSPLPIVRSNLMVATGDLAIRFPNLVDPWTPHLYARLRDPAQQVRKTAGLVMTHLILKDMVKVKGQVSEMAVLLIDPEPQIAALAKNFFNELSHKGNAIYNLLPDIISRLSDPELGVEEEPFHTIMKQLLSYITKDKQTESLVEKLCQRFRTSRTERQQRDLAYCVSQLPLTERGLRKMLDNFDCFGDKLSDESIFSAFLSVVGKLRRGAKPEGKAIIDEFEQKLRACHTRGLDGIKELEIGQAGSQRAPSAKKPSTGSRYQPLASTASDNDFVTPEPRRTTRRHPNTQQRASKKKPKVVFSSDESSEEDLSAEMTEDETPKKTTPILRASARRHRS
# Sequence of UniProt P11586 (P11586 whole entry, looked up): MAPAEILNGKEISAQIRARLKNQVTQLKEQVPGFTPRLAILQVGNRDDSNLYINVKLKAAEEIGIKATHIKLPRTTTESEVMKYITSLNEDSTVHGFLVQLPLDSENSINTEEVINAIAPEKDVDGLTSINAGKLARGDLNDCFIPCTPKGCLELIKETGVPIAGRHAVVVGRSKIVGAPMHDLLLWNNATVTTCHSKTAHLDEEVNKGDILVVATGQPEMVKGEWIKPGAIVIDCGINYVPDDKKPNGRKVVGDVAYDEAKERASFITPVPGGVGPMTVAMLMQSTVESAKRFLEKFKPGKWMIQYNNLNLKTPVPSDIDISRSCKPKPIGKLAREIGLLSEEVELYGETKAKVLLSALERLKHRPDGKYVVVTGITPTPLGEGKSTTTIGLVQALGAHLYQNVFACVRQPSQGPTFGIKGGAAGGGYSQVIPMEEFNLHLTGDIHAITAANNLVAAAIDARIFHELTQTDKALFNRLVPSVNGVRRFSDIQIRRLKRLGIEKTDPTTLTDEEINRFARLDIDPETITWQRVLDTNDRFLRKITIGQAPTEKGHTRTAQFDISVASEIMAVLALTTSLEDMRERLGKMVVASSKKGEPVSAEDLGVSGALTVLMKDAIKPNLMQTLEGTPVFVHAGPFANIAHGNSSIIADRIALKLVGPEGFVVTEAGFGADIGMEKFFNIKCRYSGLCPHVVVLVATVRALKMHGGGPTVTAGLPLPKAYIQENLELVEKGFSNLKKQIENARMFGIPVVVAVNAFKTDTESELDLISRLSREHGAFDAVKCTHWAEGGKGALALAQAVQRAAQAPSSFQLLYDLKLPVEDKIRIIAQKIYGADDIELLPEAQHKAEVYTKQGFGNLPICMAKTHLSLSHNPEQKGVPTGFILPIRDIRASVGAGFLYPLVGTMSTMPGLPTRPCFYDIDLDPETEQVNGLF
# Sequence of UniProt Q13469 (Q13469 whole entry, looked up): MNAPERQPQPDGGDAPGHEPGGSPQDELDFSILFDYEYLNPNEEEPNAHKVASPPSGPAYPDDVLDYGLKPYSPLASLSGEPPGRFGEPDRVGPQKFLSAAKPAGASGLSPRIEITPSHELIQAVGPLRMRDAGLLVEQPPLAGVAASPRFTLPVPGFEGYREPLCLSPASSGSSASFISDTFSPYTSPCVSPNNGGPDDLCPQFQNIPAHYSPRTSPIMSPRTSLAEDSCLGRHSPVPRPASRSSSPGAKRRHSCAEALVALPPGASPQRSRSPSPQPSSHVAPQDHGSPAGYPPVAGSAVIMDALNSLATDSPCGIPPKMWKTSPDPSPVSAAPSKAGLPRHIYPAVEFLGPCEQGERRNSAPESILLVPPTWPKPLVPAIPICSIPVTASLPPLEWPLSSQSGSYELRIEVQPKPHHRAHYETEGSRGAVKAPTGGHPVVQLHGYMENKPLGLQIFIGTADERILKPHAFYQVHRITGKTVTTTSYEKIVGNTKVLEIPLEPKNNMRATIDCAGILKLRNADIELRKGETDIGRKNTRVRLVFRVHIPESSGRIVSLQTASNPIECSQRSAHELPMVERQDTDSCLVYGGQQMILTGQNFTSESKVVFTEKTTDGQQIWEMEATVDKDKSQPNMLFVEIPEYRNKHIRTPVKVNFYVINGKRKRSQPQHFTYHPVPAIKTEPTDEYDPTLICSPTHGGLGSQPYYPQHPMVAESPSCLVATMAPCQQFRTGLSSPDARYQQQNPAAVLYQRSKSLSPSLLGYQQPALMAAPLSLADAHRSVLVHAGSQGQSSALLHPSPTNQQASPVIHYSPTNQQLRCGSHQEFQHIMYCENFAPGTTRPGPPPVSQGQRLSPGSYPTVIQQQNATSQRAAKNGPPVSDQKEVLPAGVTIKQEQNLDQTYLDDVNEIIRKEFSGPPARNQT
# Sequence of UniProt O95182 (O95182 whole entry, looked up): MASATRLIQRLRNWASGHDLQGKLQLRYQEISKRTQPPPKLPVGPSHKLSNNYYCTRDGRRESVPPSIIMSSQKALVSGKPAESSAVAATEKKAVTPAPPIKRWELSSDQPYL
# Sequence of UniProt Q96PU5 (Q96PU5 whole entry, looked up): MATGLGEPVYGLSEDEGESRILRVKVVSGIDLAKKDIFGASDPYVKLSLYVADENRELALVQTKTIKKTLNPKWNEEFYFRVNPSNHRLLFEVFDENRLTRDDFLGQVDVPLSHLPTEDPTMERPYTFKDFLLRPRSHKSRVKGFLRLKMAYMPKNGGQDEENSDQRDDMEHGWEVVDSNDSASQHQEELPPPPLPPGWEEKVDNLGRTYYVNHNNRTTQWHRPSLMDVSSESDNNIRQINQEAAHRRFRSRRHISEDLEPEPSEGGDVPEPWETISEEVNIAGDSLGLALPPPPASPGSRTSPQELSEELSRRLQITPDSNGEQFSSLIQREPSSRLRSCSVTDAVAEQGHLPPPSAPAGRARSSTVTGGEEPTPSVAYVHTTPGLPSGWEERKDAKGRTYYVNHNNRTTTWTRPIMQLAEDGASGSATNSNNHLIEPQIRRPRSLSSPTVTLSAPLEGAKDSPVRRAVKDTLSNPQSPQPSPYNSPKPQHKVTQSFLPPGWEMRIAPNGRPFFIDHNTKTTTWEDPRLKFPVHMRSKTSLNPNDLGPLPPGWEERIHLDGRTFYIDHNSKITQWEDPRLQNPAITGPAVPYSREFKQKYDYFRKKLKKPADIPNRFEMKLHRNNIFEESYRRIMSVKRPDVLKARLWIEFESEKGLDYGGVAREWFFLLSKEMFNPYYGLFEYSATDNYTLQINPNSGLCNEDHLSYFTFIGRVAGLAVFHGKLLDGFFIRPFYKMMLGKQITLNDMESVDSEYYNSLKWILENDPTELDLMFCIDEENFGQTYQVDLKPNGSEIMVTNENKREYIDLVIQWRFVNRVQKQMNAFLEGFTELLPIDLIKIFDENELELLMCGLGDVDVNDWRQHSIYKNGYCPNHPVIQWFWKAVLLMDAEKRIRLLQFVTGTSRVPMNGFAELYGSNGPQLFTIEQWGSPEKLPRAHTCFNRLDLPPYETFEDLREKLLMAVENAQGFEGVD
# Sequence of UniProt O75323 (O75323 whole entry, looked up): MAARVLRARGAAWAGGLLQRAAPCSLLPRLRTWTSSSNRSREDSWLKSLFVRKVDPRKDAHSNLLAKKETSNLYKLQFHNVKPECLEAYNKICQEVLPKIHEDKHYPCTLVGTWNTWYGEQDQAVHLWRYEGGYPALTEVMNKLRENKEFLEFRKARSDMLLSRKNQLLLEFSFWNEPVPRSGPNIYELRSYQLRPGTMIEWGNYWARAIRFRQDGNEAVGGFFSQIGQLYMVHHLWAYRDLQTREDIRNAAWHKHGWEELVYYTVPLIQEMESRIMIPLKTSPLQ
Target,log2 fold change (IRAK-1-4 Inhibitor I),log2 fold change (ibrutinib),log2 fold change [1],log2 fold change (ralimetinib),log2 fold change [2],log2 fold change [3],log2 fold change [4],log2 fold change (pinometostat),log2 fold change [5],log2 fold change [6],log2 fold change [7],log2 fold change [8],log2 fold change [9],log2 fold change [10],log2 fold change (Nexturastat A),log2 fold change (vemurafenib),log2 fold change [11],log2 fold change [12],log2 fold change (givinostat),log2 fold change (barasertib)
"NA, A0A0B4J2A0",0.014,-0.015,-0.072,-0.023,-0.105,0.044,0.031,0.018,0.051,0.107,0.016,-0.028,0.002,-0.006,-0.043,0.017,0.072,-0.091,0.029,0.012
MMS19 isoform 8 (UniProt Q96T76),-0.141,-0.029,-0.028,0.078,-0.082,-0.216,0.006,0.084,-0.018,0.011,-0.022,-0.029,0,0.067,0.051,0.047,0.1,0.061,-0.061,0.063
NCAPD2 (UniProt Q15021),-0.101,-0.067,0.097,0.048,-0.151,-0.208,0.054,0.039,-0.012,-0.036,0.057,-0.032,0.012,-0.013,0.058,0.119,0.041,0.101,0.077,0.03
NRDC isoform 2 (UniProt O43847),0.003,-0.033,-0.026,0.011,-0.04,0.053,0.029,0.015,0,0.037,0.001,-0.053,0.01,0.03,0,0.047,0.051,0.021,0.017,0.037
NEDD4L (UniProt Q96PU5),0.026,-0.002,-0.014,-0.293 (active),-0.01,-0.107,-0.059,0.027,-0.017,-0.084,0.015,-0.138,-0.046,0.01,-0.059,0.049,0.019,0.013,0.056,-0.021
NDUFA7 (UniProt O95182),0.169,0.024,-0.014,-0.017,-0.192,-0.063,0.158,0.074,0.038,0.033,-0.013,0,-0.007,-0.021,-0.035,-0.045,0.019,-0.079,-0.024,-0.011
PAAF1 (UniProt Q9BRP4),0.037,-0.003,-0.029,0.001,0.007,0.037,-0.28 (active),-0.026,0.008,0.027,-0.026,-0.005,0.016,0.003,-0.035,-0.028,0.019,-0.038,0.023,0.021
OXSR1 (UniProt O95747),0.014,-0.022,-0.341 (active),0.045,-0.115,-0.111,-0.05,0.026,0.02,0.106,0.019,-0.11,0.014,0.004,-0.021,0.037,0.038,0.007,0.055,0.035
NIPSNAP2 (UniProt O75323),0.018,0.115,-0.084,-0.054,0.049,0.014,-0.015,-0.034,0.002,0.031,0.06,-0.044,0.055,0,-0.072,0.06,0.029,0.007,-0.081,0.019
MSH6 (UniProt P52701),-0.18,-0.088,-0.121,-0.024,-0.299,-0.544,0.039,-0.005,0.053,0.884 (active),0.076,-0.078,0.112,0.108,-0.049,0.119,0.194,0.03,0.35,0.171
NFATC2 (UniProt Q13469),-0.075,-0.008,-0.635 (active),-0.001,0.011,-0.055,0.099,0.102,0.013,-0.033,-0.046,-0.079,-0.031,0.018,0.12,0.038,0.041,0.086,0.192,0.107
NSMCE4A (UniProt Q9NXX6),0.077,-0.116,-0.059,0.051,0.003,0.252,0.008,0,-0.052,-0.124,0,0.022,-0.035,-0.053,0.037,0.088,-0.041,-0.016,-0.072,0.196
NAT14 (UniProt Q8WUY8),-0.061,0.019,-0.033,-0.028,-0.257,-0.185,0.027,-0.074,0.022,-0.187,0.012,-0.054,0.011,0.031,0.227,0.054,-0.051,-0.103,-0.043,0.027
MRPS10 (UniProt P82664),-0.024,0.02,-0.065,-0.031,0.01,-0.027,0.066,0.045,0.041,-0.28,0.018,0,0,-0.03,0.097,-0.002,0.006,-0.046,0.063,-0.051
MRPL34 (UniProt Q9BQ48),-0.046,0.107,0.092,0.164,0.042,-0.137,0.102,0.196,0.086,-0.51 (active),-0.022,-0.01,0.019,-0.052,0.259,-0.062,0.051,0.066,-0.021,0.022
MTHFD1 (UniProt P11586),0.01,-0.014,-0.068,-0.001,-0.082,-0.102,-0.005,-0.034,-0.023,0.073,0.052,-0.026,0.003,0.042,-0.046,0.06,0.046,-0.013,0.048,0.038
